These results are taken from PubChem BioAssay AID463195 (Sanford-Burnham Center for Chemical Genomics, 2010).

Hit rate of the full screen: of about 330,000 compounds, about 4,600 (1.4%) were called active. Many of the other results were omitted from the sample, so actives are more common in it than they were. Values without a mark were called inactive.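 How the source made its calls: active means inhibition of 40% or more at the single tested concentration; inactive means the rest.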

A short description of this experiment: growth inhibitors of isogenic TIM10 control yeast, primary screen, counter-screen for tim10-1 yeast inhibitor project, luminescence, uHTS (AID 463195).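 Further: wild-type TIM10 isogenic control strain grown at permissive 25 °C; 0% = DMSO yeast wells and 100% = minimal medium wells without yeast.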 The conditions noted are these: S. cerevisiae TIM10 strain growth, BacTiter-Glo luminescence, 24 h; at 10 µM; stronger effect = higher value. For orientation: Counterscreens check selectivity or assay interference.
By inhibition is commonly meant the relative decrease from the control value, in per cent. Consider `O=C(c1ccc(F)cc1)C1CCN(Cc2cn[nH]c2-c2ccccc2)CC1`, for which the inhibition was 7.29%.

Regarding `COc1ccc(N2C(=O)CC(Sc3n[nH]c(-c4ccc(C)cc4)n3)C2=O)cc1` (configuration not stated), the inhibition was 54% (active).

For `Cc1ccc(CN(N=Nc2nonc2N)c2nonc2N)c(C)c1`, the inhibition was 36.7%.

As to `CCOC(=O)c1c(NC(=O)CNC2CCCc3ccccc32)sc(C(N)=O)c1C` (configuration not stated), the inhibition was -2.7%.

As to `COc1cc(NC(=O)c2cccs2)ccc1NC(=O)c1ccccc1Cl`, the inhibition was 40.9% (active).

For `O=C(NC(=S)Nc1cccc2c(O)cccc12)c1cccc(Br)c1`, the inhibition was 20.4%.

Take `CC1CC(=O)Nc2ccccc2N1S(=O)(=O)c1cccs1` (configuration not stated): the inhibition was 5.91%.

`Cn1c(=O)oc2cc(S(=O)(=O)NCCC(=O)NCc3ccccc3Cl)ccc21`: the inhibition was 6.26%.

On to `CSc1ccc(C(=O)C2CCCN(C(=O)c3ccc(C)nc3)C2)cc1` (configuration not stated), for which the inhibition is -8.56%.

As to `CCN(CC)CCN(C(=O)c1cc(Cl)sc1Cl)c1nc2cc3c(cc2s1)OCO3`, the inhibition is 23.3%.

For the compound `CCN(CC)C(=O)[C@H]1C[C@H](CC(=O)NCC23CC4CC(CC(C4)C2)C3)C(=O)N2CCc3c([nH]c4cc(CCC(=O)N(C)C)ccc34)[C@]12C`, the inhibition was 6.94%.

On to `COc1cc2c(cc1NC(=O)COC(=O)/C=C/c1ccccc1)oc1ccccc12`, for which the inhibition is -21.9%.

As for `Cc1ccc(N(CC(=O)NCC2CCCO2)C(=O)CNS(=O)(=O)c2ccc(Cl)cc2)cc1` (configuration not stated), the inhibition was 11.1%.

In the case of `S=C(NCc1ccc(Cl)cc1)NC12CC3CC(CC(C3)C1)C2`, the inhibition is 61.1% (active).

Take `CC1CC(=S)Nc2ccccc2N1Cc1ccccc1` (configuration not stated): the inhibition is 46.2% (active).

Take `O=C(Oc1c(-c2ccco2)oc2ccccc2c1=O)c1cccnc1`: the inhibition is 63.5% (active).

As for `O=C(COC(=O)c1ccc([N+](=O)[O-])cc1Cl)NC(=O)c1ccccc1`, the inhibition was -3.01%.

Take `CCCCn1c(N)c(N(CCC(C)C)C(=O)c2ccc([N+](=O)[O-])o2)c(=O)[nH]c1=O`: the inhibition was -3.66%.

For the compound `COc1ccccc1CNC(=O)C1CCN(C(=O)[C@@H]2Cc3ccccc3CN2)CC1`, the inhibition is 6.93%.

As to `CN(C)CCc1c[nH]c2ccc(Cn3cncn3)cc12`, the inhibition is 5.24%.

Take `COCCn1c(C)cc(C(=O)COC(=O)/C=C/c2cccc(OC)c2)c1C`: the inhibition is 17.6%.

Consider `CCCCc1cc2c(s1)CCCC/C2=N/O`, for which the inhibition was 22.6%.

`COc1cccc(NC(C)=[N+](C)CCNS(=O)(=O)c2ccc(Cl)cc2)c1`: the inhibition was -4.11%.

As for `Cc1cc(N)n2nc(-c3ccc(C(C)(C)C)cc3)cc2n1`, the inhibition is 45.3% (active).

For the compound `CCc1ccc(S(=O)(=O)N/N=C\c2ccc([N+](=O)[O-])o2)cc1`, the inhibition is 14.1%.

For `COc1ccc(C(=O)CCC(=O)Nc2ccc(Cl)cc2)cc1`, the inhibition is -25.2%.

For the compound `O=[N+]([O-])c1ccc2nc(-c3ccccn3)[nH]c2c1`, the inhibition was 13.4%.
